# From ChEMBL document CHEMBL3988442, “University of Dundee, Small-Polar-MMV Screening Library” (2021)
# Hit rate of the full screen: of about 48,000 compounds, about 13,000 (27%) showed an effect of 50% or more. This is one part of the list.
# Tested on: Wolbachia pipientis
# Experiment: Anti-Wolbachia Cell-Based Screen
# Type: functional
# Parameters: scale not given: in the data most compounds retested in dose-response had high values
# Settings: 5 µM
row,Compound,Percent Effect [%]
1,COc1cc(CNC(=O)N2CCCC2c2cc(C)no2)ccn1 (stereo not given),-13.9
2,CN(C)CCNC(=O)c1ccc2c(-c3nccs3)noc2c1,-16.02
3,COc1cc(C)c(C(C)NC(=O)c2cccnc2N(C)C)cc1OC (stereo not given),0.4558
4,CS(=O)(=O)CCC(=O)NC1CC(c2ccccc2Cl)C1 (stereo not given),-3.689
5,COc1ccc(F)cc1CN1CCCC(c2cc(C(N)=O)[nH]n2)C1 (stereo not given),-1.722
6,O=c1cc(N2CCCC2)cnn1CCc1cccc(F)c1,9.222
7,Cc1cccc(C(=O)N(CC(=O)O)CC(C)C)c1,94.29
8,Cc1nc(CN(C)c2nccc(N(C)C)n2)cs1,-6.579
9,Cc1cc2c(C)cc(O)cc2c(=O)o1,-3.203
10,CC(C)(C)CCS(=O)(=O)NCCc1csc(N2CCCC2)n1,-17.7
11,Cc1cc(C(=O)N2CCCC(c3nccn3C)C2)cc(S(N)(=O)=O)c1C (stereo not given),99.7
12,Cn1cc(C(=O)N2CC[C@@H]3[C@@H]2CCN3c2ccccn2)cn1,-3.073
13,CCN(CC)C(=O)C1CCCN(c2ncnc3oc(C)nc23)C1 (stereo not given),73.24
14,COCC1CN(C(=O)CC2Cc3ccccc3C2)Cc2c1cnn2C (stereo not given),-1.669
15,CCOc1cccc(NC(=O)c2cnc(C)cn2)n1,87.8
16,CCc1noc(CNc2cc3c(cc2Cl)OCCCO3)n1,-0.8134
17,CC(=O)N(Cc1ncc(C)o1)C1CCN(CCNC2CCCCC2)C1 (stereo not given),-4.891
18,CN(Cc1cc(-c2ccncc2)no1)C(=O)[C@@H]1CSCN1C,2.417
19,CC(C)CCNC(=O)CCc1ccnc2ccccc12,-1.133
20,CCCc1noc(CCC(=O)Nc2cc(C(F)(F)F)c[nH]c2=O)n1,-8.892
21,COCC(=O)N[C@H]1C[C@H]2C(=O)NC[C@@H](CCC(=O)NC3CC3)N2C1,-1.651
22,O=C(NCC1CC1)[C@H]1C[C@H]2OCC[C@H]2N(Cc2ccsc2)C1,-7.335

row,Compound,Percent Effect [%]
1,CCc1nsc(N2CCN(C(=O)COc3ccccc3)CC2)n1,-3.89
2,O=C(CC1CCCC1)N1CCC(c2noc(-c3ccccn3)n2)CC1,138.8
3,CCn1cc(Br)c(C(=O)NCc2cnn(C)c2)n1,103.9
4,NC(=O)c1cnc(NC2CC2)nc1CCNC(=O)CC1CCCC1,144.1
5,CC(C)CN(CC(=O)O)C(=O)c1ccc(F)cc1,116.8
6,COc1ccc(C(C)N2CCC(OC)CC2)cc1Cl (stereo not given),17.11
7,CCC[C@H]1CN(c2nc(CO)cs2)C[C@@H]1NC(=O)C1(COC)CC1,96.14
8,CCNC(=O)CN1CCC(c2cc(OC)cc(OC)c2)C1 (stereo not given),-11.46
9,OCC(O)CSCc1cc(Cl)ccc1Cl (stereo not given),-6.234
10,CN(CC(=O)NCCc1ccccn1)C(=O)c1cccs1,94.6
11,CCc1nnc2n1CCN(C(=O)c1cc3c(F)cccc3[nH]1)C2,92
12,Clc1ccccc1CCn1ccnc1-c1cn(C2CCNCC2)nn1,101.1
13,CCOC(=O)c1ccc(NC(=O)c2cc3c([nH]c2=O)CCCC3)cc1,-8.889
14,COc1ccccc1N1CCC(CNCc2cccc(O)c2)C1 (stereo not given),-3.366
15,CCc1c(C)nc2n(c1=O)CC(C(=O)Nc1ccccc1F)CS2 (stereo not given),-0.8379
16,Cc1ncc(CN(C)C)c(C2CCCN2c2ncccn2)n1 (stereo not given),117.1
17,CN1CCN(C(=O)CC2CCN(CCc3ccccn3)CC2)CC1,-2.122
18,CCCNC(=O)Cn1c(C)nn(C(C)(C)C)c1=O,-1.553
19,CCOc1ncnc2c1CCN(S(=O)(=O)C1CC1)CC2,10.58
20,Cc1cc(Br)ccc1NCC(=O)Nc1cc(C(C)(C)C)no1,-8.877
21,Cc1cnc(NC(=O)N2CCCCCC2)s1,-6.378
22,CCC(C)(NCc1nc(C)c(C)o1)c1nccs1 (stereo not given),-14.02

row,Compound,Percent Effect [%]
1,O=C(NC1CCOCC1)c1cccc(C2CCCNC2)c1 (stereo not given),85.12
2,CC(=O)Nc1nc(C)c(S(=O)(=O)NCCc2ccccn2)s1,90.82
3,Cc1ccc(CN(Cc2ccccn2)C2CC(C)(C)NC(C)(C)C2)s1.O=C(O)CC(O)(CC(=O)O)C(=O)O,-1.083
4,Cc1cccc(C2(NCCCS(C)(=O)=O)CCCC2)c1,-2.725
5,COc1ccccc1C(=O)N1CC(Cc2nccc3ccn(C)c23)C1,-2.36
6,COCCNC(=O)c1cc(C)nc(C2CCN(C)CC2)n1,102.6
7,Cc1cnc(C(=O)N2CCc3c(nc(-c4ccncc4)[nH]c3=O)C2)cn1,-3.986
8,Cc1cccc(OC2CCN(c3nc(N)nc4[nH]cnc34)CC2)c1,-26.6
9,CC(=O)N1CCN(CCNc2snc(Cl)c2C#N)CC1,4.799
10,COc1cccc(CNc2nnc(C(C)(C)C)o2)c1OC,92.71
11,COc1cc(C)c(C(C)NC(=O)Nc2nnc(C)s2)cc1OC (stereo not given),-2.297
12,FC(F)(F)c1ccnc(N2CCCC(N3CCOCC3)C2)c1 (stereo not given),3.517
13,COCCCNC(=O)Nc1cc(-c2ccccc2C)nn1CCO,-5.534
14,COc1cc(C)nc(N2CCN(C(=O)CCc3ccco3)CC2)n1,12.06
15,CCn1cc(C(=O)N2CCCC3(CCC(=O)N(CCC(C)C)C3)C2)cn1 (stereo not given),12.9
16,CNc1cc(CNC(=O)c2ccccc2OC)nc(-c2ccncc2)n1,104.1
17,COc1ccc2c(c1)CCCN2C(=O)NC1CCCCNC1=O (stereo not given),-4.83
18,CN(Cc1ccccc1O)C(=O)NC1CCCN(c2ncccn2)C1 (stereo not given),-16.23
19,Cc1ccc(CC(=O)NCC(O)c2cccc(C(F)(F)F)c2)cn1 (stereo not given),-12.46
20,COc1ccc(CNCc2c(C)nn(C)c2N2CCOCC2)cc1,6.012
21,CS(=O)(=O)N1CCCC(C(=O)N2CCOc3ccccc32)C1 (stereo not given),-6.293
